Assay results taken from PubChem BioAssay AID1159580 (chemical genetic matrix, 2015).
The whole screen tested about 5,500 compounds, of which about 2,000 (36%) were called active. About 18% were inconclusive and are not listed. No stated cut-off is given here; in the data, active means normalized growth mostly below about 0.91 (no sharp cut-off); inconclusive means no clear call, values can overlap the other calls; inactive means mostly above about 0.92. The list shows a part of the results.

Experiment: chemical genetic growth profiling, strain panel (AID 1159580);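 further: tested at 20 µM; growth read once vehicle control cultures reached saturation at 30 °C; 1 = growth at the plate median or of vehicle wells; lower values mean less growth of the strain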
Settings: growth OD

Measured: normalized growth

CCOC(=O)OC(C)OC(=O)C1N2C(=O)C(NC(=O)[C@H](N)c3ccccc3)C2SC1(C)C (stereo not given in full)
inactive: S. cerevisiae deletion strains, locus YJR075W, strain HOC1, hits give low values 0.966 | S. cerevisiae deletion strains, locus YKL009W, strain mrt4, hits give low values 0.946 | S. cerevisiae deletion strains, locus YKL068W, hits give low values 0.98 | S. cerevisiae deletion strains, locus YKL085W, strain MDH1 (second series), hits give low values 0.989 | S. cerevisiae deletion strains, locus YKL085W, strain MDH1, hits give low values 0.989 | S. cerevisiae deletion strains, locus YKL160W, strain elf1, hits give low values 0.966 | S. cerevisiae deletion strains, locus YKL190W, strain CNB1, hits give low values 0.975 | S. cerevisiae deletion strains, locus YKR001C, strain vps1, hits give low values 0.98 | S. cerevisiae deletion strains, locus YKR026C, strain gcn3, hits give low values 1.01 | S. cerevisiae deletion strains, locus YKR091W, strain srl3, hits give low values 0.977 | S. cerevisiae deletion strains, locus YLL001W, strain dnm1, hits give low values 0.96 | S. cerevisiae deletion strains, locus YLL026W, hits give low values 0.998 | S. cerevisiae deletion strains, locus YLL041C, strain sdh2, hits give low values 0.983 | S. cerevisiae deletion strains, locus YLR027C, strain aat2, hits give low values 0.984 | S. cerevisiae deletion strains, locus YLR039C, strain RIC1, hits give low values 0.991 | S. cerevisiae deletion strains, locus YLR058C, strain SHM2, hits give low values 0.963 | S. cerevisiae deletion strains, locus YLR102C, strain apc9, hits give low values 0.987 | S. cerevisiae deletion strains, locus YLR113W, strain HOG1, hits give low values 0.966 | S. cerevisiae deletion strains, locus YLR221C, strain rsa3, hits give low values 0.999 | S. cerevisiae deletion strains, locus YLR258W, strain gsy2, hits give low values 1 | S. cerevisiae deletion strains, locus YLR262C, strain YPT6 (second series), hits give low values 0.982 | S. cerevisiae deletion strains, locus YLR262C, strain YPT6, hits give low values 0.964 | S. cerevisiae deletion strains, locus YLR268W, strain sec22, hits give low values 0.988 | S. cerevisiae deletion strains, locus YLR320W, strain mms22, hits give low values 0.96 | S. cerevisiae deletion strains, locus YLR330W, strain CHS5, hits give low values 0.992 | S. cerevisiae deletion strains, locus YLR342W, strain FKS1 (second series), hits give low values 1.11 | S. cerevisiae deletion strains, locus YLR342W, strain FKS1, hits give low values 0.976 | S. cerevisiae deletion strains, locus YLR357W, strain rsc2, hits give low values 0.961 | S. cerevisiae deletion strains, locus YLR370C, strain arc18, hits give low values 0.982 | S. cerevisiae deletion strains, locus YLR371W, strain rom2, hits give low values 0.999 | S. cerevisiae deletion strains, locus YLR384C, strain iki3, hits give low values 0.974 | S. cerevisiae deletion strains, locus YLR418C, strain cdc73, hits give low values 0.978 | S. cerevisiae deletion strains, locus YML016C, strain PPZ1, hits give low values 0.986 | S. cerevisiae deletion strains, locus YML032C, strain rad52, hits give low values 0.962 | S. cerevisiae deletion strains, locus YML120C, strain ndi1, hits give low values 0.974 | S. cerevisiae deletion strains, locus YML124C, strain tub3, hits give low values 0.987 | S. cerevisiae deletion strains, locus YMR058W, strain fet3, hits give low values 0.977 | S. cerevisiae deletion strains, locus YMR078C, strain ctf18, hits give low values 0.994 | S. cerevisiae deletion strains, locus YMR125W, strain sto1, hits give low values 0.99 | S. cerevisiae deletion strains, locus YMR129W, hits give low values 0.992 | S. cerevisiae deletion strains, locus YMR205C, strain PFK2, hits give low values 0.966 | S. cerevisiae deletion strains, locus YMR223W, strain ubp8, hits give low values 0.986 | S. cerevisiae deletion strains, locus YMR231W, strain pep5, hits give low values 0.998 | S. cerevisiae deletion strains, locus YMR263W, strain SAP30, hits give low values 0.967 | S. cerevisiae deletion strains, locus YMR307W, strain GAS1, hits give low values 1.04 | S. cerevisiae deletion strains, locus YNL067W, strain RPL9B, hits give low values 0.945 | S. cerevisiae deletion strains, locus YNL071W, strain lat1, hits give low values 0.998 | S. cerevisiae deletion strains, locus YNL153C, strain GIM3, hits give low values 0.932 | S. cerevisiae deletion strains, locus YNL183C, strain NPR1, hits give low values 0.947 | S. cerevisiae deletion strains, locus YNL209W, strain ssb2, hits give low values 0.989 | S. cerevisiae deletion strains, locus YNL233W, strain BNI4, hits give low values 0.97 | S. cerevisiae deletion strains, locus YNL248C, strain rpa49, hits give low values 0.985 | S. cerevisiae deletion strains, locus YNL250W, strain rad50, hits give low values 0.968 | S. cerevisiae deletion strains, locus YNL271C, strain bni1, hits give low values 0.986 | S. cerevisiae deletion strains, locus YNL298W, strain CLA4, hits give low values 0.982 | S. cerevisiae deletion strains, locus YNL307C, strain MCK1, hits give low values 0.995 | S. cerevisiae deletion strains, locus YNL322C, strain KRE1 (second series), hits give low values 0.968 | S. cerevisiae deletion strains, locus YNL322C, strain KRE1, hits give low values 0.985 | S. cerevisiae deletion strains, locus YNR049C, strain mso1, hits give low values 0.976 | S. cerevisiae deletion strains, locus YNR052C, strain pop2, hits give low values 0.987 | S. cerevisiae deletion strains, locus YOL006C, strain TOP1, hits give low values 0.825 | S. cerevisiae deletion strains, locus YOL012C, strain htz1 0.766 | S. cerevisiae deletion strains, locus YOL147C, strain pex11, hits give low values 0.993 | S. cerevisiae deletion strains, locus YOR001W, strain rrp6, hits give low values 1.01 | S. cerevisiae deletion strains, locus YOR061W, strain CKA2, hits give low values 0.949 | S. cerevisiae deletion strains, locus YOR069W, strain VPS5, hits give low values 0.992 | S. cerevisiae deletion strains, locus YOR070C, strain gyp1, hits give low values 0.993 | S. cerevisiae deletion strains, locus YOR080W, strain dia2, hits give low values 0.975 | S. cerevisiae deletion strains, locus YOR083W, strain WHI5, hits give low values 0.967 | S. cerevisiae deletion strains, locus YOR106W, strain vam3, hits give low values 0.952 | S. cerevisiae deletion strains, locus YOR136W, strain idh2, hits give low values 0.974 | S. cerevisiae deletion strains, locus YOR144C, strain elg1, hits give low values 0.987 | S. cerevisiae deletion strains, locus YOR184W, strain ser1, hits give low values 0.985 | S. cerevisiae deletion strains, locus YOR231W, strain MKK1, hits give low values 0.978 | S. cerevisiae deletion strains, locus YOR265W, strain rbl2, hits give low values 0.993 | S. cerevisiae deletion strains, locus YOR270C, strain vph1, hits give low values 0.92 | S. cerevisiae deletion strains, locus YOR290C, strain snf2, hits give low values 0.985 | S. cerevisiae deletion strains, locus YOR316C, strain cot1, hits give low values 0.976 | S. cerevisiae deletion strains, locus YPL051W, strain arl3, hits give low values 0.99 | S. cerevisiae deletion strains, locus YPL055C, strain LGE1, hits give low values 0.881 | S. cerevisiae deletion strains, locus YPL078C, strain atp4, hits give low values 0.971 | S. cerevisiae deletion strains, locus YPL106C, strain sse1, hits give low values 0.955 | S. cerevisiae deletion strains, locus YPL240C, strain hsp82, hits give low values 1 | S. cerevisiae deletion strains, locus YPL256C, strain CLN2, hits give low values 0.978 | S. cerevisiae deletion strains, locus YPR119W, strain clb2, hits give low values 0.983 | S. cerevisiae deletion strains, locus YPR141C, strain kar3, hits give low values 0.978 | S. cerevisiae deletion strains, locus YPR163C, strain tif3, hits give low values 0.984 | S. cerevisiae deletion strains, locus YPR167C, strain met16, hits give low values 0.996 | S. cerevisiae deletion strains, strain wtn01, hits give low values 0.992 | S. cerevisiae strains, strain wild type, hits give low values 0.98
